PubChem BioAssay (Tox21)
Results filed as inconclusive are left out. Active and inactive are the calls of the source. Calls follow the shape of the dose curve; as a rule, active = well fitted inhibition curve with a large enough effect in the repeat runs; inconclusive = weak or mixed curves, or effect the other way; inactive = no such curve, though single readings can be large or run the other way.

Assay: qHTS assay to identify small molecule antagonists of the retinoic acid receptor (RAR) signaling pathway (AID 1159552; also: nearly all actives have a fitted effect of over 50% in size)
Conditions: C3RL4 RARE luciferase reporter, retinol-stimulated, 6 h; series mostly up to 92.4 µM
Text: National Center for Advancing Translational Sciences [NCATS]
NIH Chemical Genomics Center [NCGC]
U.S. Environmental Protection Agency [EPA]
National Institutes of Environmental Health Sciences [NIEHS]
National Toxicology Program [NTP]
U.S. Food and Drug Administration [FDA]
All-trans Retinoic acid (atRA) is the potent natural metabolite of retinol and plays an important role in normal embryonic development and maintenance of cellular phenotype in adult animals. atRA is the activating ligand for the retinoic acid receptors (RARs) which form heterodimers with retinoid X receptors (RXRs) on the retinoic acid response element (RARE). Through activation of the RAR/RXRs nuclear receptors, atRA regulates the transcription of a large number of protein-coding genes and regulatory RNAs. Intracellular levels of atRA are controlled by the retinol signaling pathway (RSP) that regulates the biosynthesis and catabolism of atRA to maintain physiological levels. Chemicals that interfere with the RSP can cause abnormal intracellular levels of atRA and therefore are potential developmental toxicants. To assess compounds for the potential adverse effect on embryonic development through interfering with retinol signaling, a cell-based RARE luciferase reporter gene assay was used. C3RL4 cell line (OARSA/CFSAN/FDA, Laurel, MD) was used to screen Tox21 10K compound library for identifying inhibitors of the RSP.
Tox21 Assay Protocol Summary:
C3RL4 cells were seeded at 1,000/well in 4 uL of assay medium into white solid 1,536-well tissue culture plates (Greiner Bio-One North America Inc. Monroe, NC) using a Multidrop Combi (Thermo Scientific, Waltham, MA) dispenser. After incubation at 37 C and 5% CO2 for an overnight, 23 nL of compounds dissolved in DMSO, positive control or DMSO only were transferred by a Pintool station (Kalypsys, San Diego, CA). One ul of 1 uM (final concentration) of Retinol was added right after the compound addition by using a Flying Reagent Dispenser (FRD) (Aurora Discovery, San Diego, CA). After 6 hr incubation at 37 C and 5% CO2, 5 uL of Amplite Luciferase reagent (AAT Bioquest Inc. Sunnyvale, CA) was added to each assay plate using an FRD. Luminescence was quantified on a ViewLux plate reader (PerkinElmer, Waltham, MA) after 30 min incubation at room temperature.

SMILES	outcome
O=C(O)c1cc(Cl)cc([N+](=O)[O-])c1Cl	inactive
CCOc1cc([N+](=O)[O-])c(OCC)cc1N1CCOCC1	inactive
COC(=O)CCCCCCCC(=O)OC	inactive
COP(=O)(OC)OC(c1ccc(Cl)cc1)P(=O)(OC)OC (stereo not given)	inactive
COc1ccc(-c2cc(=O)c3c(O)cc(O[C@@H]4O[C@H](CO[C@@H]5O[C@@H](C)[C@H](O)[C@@H](O)[C@H]5O)[C@@H](O)[C@H](O)[C@H]4O)cc3o2)cc1O	inactive
CC(=O)OC(C)OC(=O)C(C)c1ccc(-c2ccccc2)c(F)c1 (stereo not given)	inactive
COc1cc(N)ccc1C	inactive
CC1=C(C(=O)O)N2C(=O)[C@@H](NC(=O)[C@H](N)c3ccc(O)cc3)[C@H]2SC1	inactive
CC(C)C(=O)OCCc1ccccc1	inactive
O=C(OCC(COC(=O)c1cccnc1)(COC(=O)c1cccnc1)COC(=O)c1cccnc1)c1cccnc1	inactive
CCOCCOC(=O)/C=C/c1ccc(OC)cc1	inactive
Cc1cc(NC(=O)C2=C(O)c3ccccc3S(=O)(=O)N2C)no1	inactive
OC[C@H](Cc1cccc(O)c1)[C@H](CO)Cc1cccc(O)c1	inactive
O=C(NCC(O)CO)c1c(I)c(C(=O)NCC(O)CO)c(I)c(N(CCO)C(=O)CO)c1I (stereo not given)	inactive
CCOCCOCCOCC	inactive
O=C(NCCN1CCOCC1)c1ccc(Cl)cc1	inactive
CC(=O)/C=C/C1C(C)=CCC(C)C1(C)C (stereo not given)	inactive
CC(=O)Nc1ccc(S(=O)(=O)Nc2ccc([N+](=O)[O-])cc2)cc1	inactive
O=C1CCCC(=O)O1	inactive
BrCc1cccc(Oc2ccccc2)c1	inactive

SMILES	outcome
Cc1cccc2nccnc12	inactive
C[C@@H]1O[C@@H](O[C@@H]2[C@@H](O)[C@H](OCCc3ccc(O)c(O)c3)O[C@H](CO[C@@H]3O[C@H](CO)[C@@H](O)[C@H](O)[C@H]3O)[C@H]2OC(=O)/C=C/c2ccc(O)c(O)c2)[C@H](O)[C@H](O)[C@H]1O	inactive
O=C(O)c1cc(Br)c(O)c(Br)c1	inactive
COc1ccc2c(c1OC)C(=O)O[C@@H]2[C@H]1c2c(cc3c(c2OC)OCO3)CCN1C	inactive
CC[C@H](C)C(=O)O[C@H]1C[C@H](O)C=C2C=C[C@H](C)[C@H](CC[C@@H](O)C[C@@H](O)CC(=O)O)[C@H]21	inactive
CCCCCCCCCCl	inactive
CCOC(=O)CC(=O)c1ccccc1	inactive
Nc1ncnc(Nc2ccccc2)n1	inactive
O=P(O)(O)OP(=O)(O)O	inactive
Cc1[nH]cnc1-c1ccc(Cl)cc1	inactive
CCOC(=O)/C=C/c1ccccc1	inactive
O=S(=O)(O)c1cc(O)c2ccc(Nc3ccccc3)cc2c1	inactive
CC(=O)c1ccc2c(c1)Cc1ccccc1-2	inactive
O=C(c1ccc(O)cc1)c1ccc(O)c(O)c1O	inactive
O=C(O)Cc1ccc(Cl)cc1Cl	inactive
O=C(O)C(=O)Cc1ccccc1	inactive
CC(N)C(=O)OC(C)(C)Cc1ccc(Cl)cc1 (stereo not given)	inactive
O=C(O)c1ccc(Cl)cc1Cl	inactive
O=C(Nc1ccc(Cl)c(Cl)c1)C1CC1	inactive
O=C1c2ccccc2C(=O)c2cc(S(=O)(=O)O)ccc21	inactive
